Hits are enriched below; roughly 1.8% of the tested compounds scored in any of these assays.
GLP-1R agonist – qHTS of GLP-1 Receptor Agonists; Glucagon-like peptide 1 receptor (Homo sapiens), P43220; HEK293 GLP-1R CRE-luciferase, luminescence, 4-6 h; cells express a hypersensitive GLP-1R form; Potency, µM (top dose mostly 45.6 µM), without a hit: top-dose activation, actives largely listed as activators; 380,000 tested, 0.007% active; AID 624172, 2012; also: % of control where 0% means no effect
GLP1R inv ag – qHTS of GLP-1 Receptor Inverse Agonists (Inhibition Mode); Potency, µM (titrated, usually from 38.3 µM), without a hit: at the top dose activity change, negative = inhibition, usual class: inhibitors; 410,000 tested, 1.6% active; AID 624417, 2012; HEK293 GLP-1R CRE-luciferase, luminescence, 24 h; GLP-1R form is constitutively active; Glucagon-like peptide 1 receptor (Homo sapiens), P43220; also: % is scaled to controls: 0 for no effect and ±100 for the full control effect; nearly all actives have a fitted effect of over 55% in size
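Stable HEK293 clone (constitutively active GLP-1R + cAMP-response luciferase); 200 cells/uL plated, 12 h pre-culture, compound 24 hr, 37 deg C/5% CO2; detection reagent 12 min RT; luminescence.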
GLP1R cytotox – qHTS of GLP-1 Receptor Inverse Agonists: Cytotox Screen; Potency, µM (titrated, usually from 38.3 µM), for the others: at the highest dose activity change, negative = inhibition, actives largely listed as inhibitors; AID 624418, 2012; 410,000 tested, 0.13% active; HEK293 cAMP-luciferase reporter cells, luminescence, 24 h;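 also: loss of luciferase light is scored as toxicity; % is scaled to controls: 0 for no effect and ±100 for the full control effect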
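MLSMR compounds, 24 hr on cells at 37 deg C/5% CO2; luminescence after luciferase reagent (12 min RT). Inhibition counted as the undesired cytotoxic outcome.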
Tb PFK block – qHTS Assay to Find Inhibitors of T. brucei phosphofructokinase; ATP-dependent 6-phosphofructokinase (Trypanosoma brucei brucei), O15648; T. brucei PFK, ADP-Glo luminescence; Potency, µM (highest dose often 57.5 µM), for inactives: top-dose activity, negative = inhibition, actives largely listed as inhibitors; 330,000 tested, 0.17% active;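 also: 0% = uninhibited 1x PFK enzyme wells and -100% = no-enzyme wells; nearly all actives have a fitted effect of over 60% in size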
Target sequence (O15648 whole entry, looked up): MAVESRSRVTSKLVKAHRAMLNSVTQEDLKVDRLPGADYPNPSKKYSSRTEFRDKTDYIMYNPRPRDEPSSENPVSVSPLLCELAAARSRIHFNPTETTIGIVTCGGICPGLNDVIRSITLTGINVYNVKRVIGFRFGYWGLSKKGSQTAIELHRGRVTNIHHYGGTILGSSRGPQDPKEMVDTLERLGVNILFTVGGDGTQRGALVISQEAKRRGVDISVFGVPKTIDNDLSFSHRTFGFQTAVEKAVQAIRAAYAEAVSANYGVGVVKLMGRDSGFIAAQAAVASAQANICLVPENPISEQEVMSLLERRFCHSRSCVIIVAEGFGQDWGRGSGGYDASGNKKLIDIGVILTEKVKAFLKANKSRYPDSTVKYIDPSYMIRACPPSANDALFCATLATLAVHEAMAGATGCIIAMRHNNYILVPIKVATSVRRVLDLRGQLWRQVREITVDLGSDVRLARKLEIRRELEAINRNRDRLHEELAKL
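Compounds were pin-transferred as a titration series up to 57 uM into substrate buffer (0.5 mM F6P, 0.1 mM ATP, pH 8.0), then 1.25 nM PFK was added and reactions ran 45 min before ADP-Glo detection.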
Pin1 inhibitor – qHTS Assay to Find Inhibitors of Pin1. AID 504891, 2011. Potency, µM (top dose mostly 115 µM), inactives show at the top dose activity, negative = inhibition, usual class: inhibitors. 390,000 tested, 0.009% active. Peptidyl-prolyl cis-trans isomerase NIMA-interacting 1 (Homo sapiens), Q13526. Pin1 FP peptide displacement, HiFluor488, 10 min; active = well fitted inhibition curve with a large enough effect in the polarisation, with a control signal flat, not every such curve was filed as active; inconclusive = small, poorly fitted or top-dose-only effect, or effect the other way, or a change in a side signal; inactive = no such curve, though single readings can be large or run the other way; the % refers to the polarisation; also: % is scaled to controls: 0 for no effect and ±100 for the full control effect
PGK inhibitor – qHTS Assay to Find Inhibitors of Phosphoglycerate Kinase | 380,000 tested, 0.043% active | PGK/GAPDH coupled, Kinase-Glo luminescence, 60 min | Phosphoglycerate kinase, glycosomal (Trypanosoma brucei brucei), P07378 | Potency, µM (doses to about 57.5 µM), without a hit: top-dose activity change, negative = inhibition, usual class: inhibitors | AID 602233, 2012; also: % is scaled to controls: 0 for no effect and ±100 for the full control effect; nearly all actives have a fitted effect of over 60% in size
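Luminescent ATP detection (Kinase-Glo Plus) follows a 60-minute room-temperature incubation, with wells lacking PGK as controls. Buffer: 100 mM TEA (pH 7.6), 5 mM MgCl2, 0.01% Tween-20. Coupling enzyme GAPDH (100 nM final) supplies unstable 1,3-BPG in-well.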
The depositor's hits bear a star; i = inactive; u = inconclusive; x = no result shown; [ ] = remark or other dose. Unless noted, calls follow the shape of the dose curve; as a rule, active = well fitted curve in the direction sought with a large enough effect; inconclusive = small, poorly fitted or top-dose-only effect, or another doubt; inactive = no such curve, though single readings can be large; an effect the other way counts as inactive or inconclusive. Potency is read from the fitted curve at half-maximal effect.

SMILES	GLP-1R agonist	GLP1R inv ag	GLP1R cytotox	Tb PFK block	Pin1 inhibitor	PGK inhibitor
COc1ccc(NC(=O)Cc2ccccc2F)cn1	2%	3%	19%	-1%	-2%	0%
Cc1c(Cl)ccc2c(C(=O)NCCN3CCCCC3)cc(-c3ccccn3)nc12	5%	3.5µM*	u	-11%	-1%	7%
c1ccc2c(c1)nnn2-c1ncnc2sc3c(c12)CCCC3	9%	5%	-6%	1%	9%	-1%
CC(=O)N1N=C2c3ccccc3CCC2C1c1ccc(F)cc1 (stereo not given)	15%	u	10%	0%	20%	-3%
S=C(Nc1ccccn1)c1ccccn1	-17%	0.89µM*	1µM*	u	1%	-6%
COCCCNC(=O)c1ccc(Cn2c(=O)c3ccccc3n(CC(N)=O)c2=O)cc1	0%	u	-6%	x	2%	-6%
Cc1cccc(N2CCN(C(=S)c3ccc4c(c3)OCO4)CC2)c1	8%	11µM*	u	x	-6%	0%
CC(C)=C[C@H]1C[C@H](C)[C@H]2CC[C@H](C)c3c(O[C@@H]4OC[C@@H](O)[C@H](O)C4O)c(O)c(C)c1c32 (stereo not given in full)	1%	10µM*	-25%	13%	u	-7%
N=c1c2c(-c3ccccc3)c(-c3ccccc3)n(Cc3ccco3)c2ncn1CCO	-11%	u	7.9µM*	-5%	2%	-8%
COc1cccc(NC(=O)N2CCN(c3cccc(C)c3)C(C)C2)c1 (stereo not given)	1%	10µM*	-8%	4%	u	0%
C/C=C(/C)C(=O)OC(C)(C)[C@@H]1Cc2c(ccc3ccc(=O)oc23)O1	15%	u	18%	6%	-9%	-8%
COc1ccc(Br)cc1CNC(=O)CCCc1cn(C)c2ccccc12	5%	22µM*	-6%	-2%	-1%	7%
O=[N+]([O-])c1ccc(-c2nc(-c3cccs3)c(-c3cccs3)[nH]2)cc1	-5%	3.2µM*	u	-1%	u	2%
CCCc1cc(C(=O)Nc2ccc(C(=O)c3ccccc3)cc2)n(C)n1	2%	u	0%	5%	-1%	-3%
COc1ccc(CN2C(=O)c3ccccc3NC2c2ccc(OC)c(COc3ccc(NC(C)=O)cc3)c2)cc1 (stereo not given)	x	x	x	x	6%	x
O=C1Cc2cc(S(=O)(=O)N3CCN(c4ccc(F)cc4)CC3)ccc2N1	x	x	x	x	9%[230 µM]	x
Cc1cccc(-n2c(SCc3ccc([N+](=O)[O-])cc3)nnc2-c2c[nH]c3ccccc23)c1	5%	3.2µM*	4%	7%	-7%	i
O=C(CC(=O)OCc1ccccc1)OCc1ccccc1	-2%	1%	-3%	x	-14%	10%
CC(=O)Nc1ccc(NC(=O)CSc2cn(CC(=O)N(C(C)C)C(C)C)c3ccccc23)cc1	x	10%	2%	x	-3%	-8%
CCN(C(=O)c1cc2c(s1)-c1c(C)cccc1OC2)c1cc(C)ccc1C	x	11µM*	32%	x	-1%	i
COc1ccc2oc(C(=O)N3CCN(C/C=C/c4ccccc4)CC3)c(C)c2c1	4%	u	8%	0%	15%	-14%
